According to PubChem BioAssay:
Calls of active or inactive are those of the source.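 How the source made its calls, unless noted: active means normalized viability below 100% at a tested concentration; inactive means the rest.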

Legend:
[1] = drug combination growth inhibition, ovarian cancer – cell-based, oncology-focused library, rucaparib conditional, profiling panel (AID 1508598); details: patient-derived ovarian cancer cells, CellTiter-Glo viability, 144 h, stronger effect = lower value
[2] = viability loss with induced miR-34 in A549 – imaging, A549 dox-inducible miR-34, nuclei and caspase counts, primary screen (AID 1347080;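 active means compounds whose cell count with miR-34 switched on is under 0.7 times the count with it off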); details: A549 miR-34 inducible, Hoechst nuclei count, 48 h
[3] = MELAS cybrid and Rieske KO viability enhancers – cell-based, MELAS cybrids, Rieske KO mouse fibroblasts, CellTiter-Glo, primary screen (AID 1508586;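 active means mean z-score across replicates of 1.96 or higher in either the MELAS or the Rieske mutant cell line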;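 further: z relative to plate mean and SD of compound and empty wells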); details: low glucose
[4] = P. berghei load reduction in hepatocytes – cell-based, HepG2, luciferase luminescence, HepG2 viability, primary screen (AID 624349; in the data active means parasite load remaining mostly below about 12%, no sharp cut-off; inactive means mostly above about 10%;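 further: 100% = mean of DMSO negative control wells on the same plate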); details: P. berghei liver stage in HepG2, luciferase luminescence, concentration not given here; parasite load remaining: stronger effect = lower value; viability: measured here: HepG2 viability without parasites
[5] = biological target: NAD(+) hydrolase SARM1 (Homo sapiens) (UniProt Q6SZW1); assay: blocking NAD cleavage by SARM1 SAM-TIR – cell lysate, NAD-Glo luminescence (AID 1508614;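 active means compound whose remaining NAD level is above about 45 nM, limit read from the data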); details: SAM-TIR HEK293T lysate NADase, at 1 µM, stronger effect = higher value
[6] = at 1.25 µM, OCI-C5x cells, with rucaparib 10 µM, 100% = cells with rucaparib alone
[7] = at 1.25 µM, OCI-C5x cells, without rucaparib
[8] = at 1.25 µM, OCI-P5x cells, with rucaparib 20 µM, 100% = cells with rucaparib alone
[9] = at 1.25 µM, OCI-P5x cells, without rucaparib
[10] = at 5 µM, OCI-C5x cells, with rucaparib 10 µM, 100% = cells with rucaparib alone
[11] = at 5 µM, OCI-C5x cells, without rucaparib
[12] = at 5 µM, OCI-P5x cells, with rucaparib 20 µM, 100% = cells with rucaparib alone
[13] = at 5 µM, OCI-P5x cells, without rucaparib
[14] = stronger effect = lower value, cell number ratio, induced over uninduced
[15] = measured here: relative caspase fold change +Dox/-Dox
[16] = measured here: total cells with miR-34 induction, stronger effect = lower value
[17] = measured here: total cells without miR-34 induction
[18] = MELAS cybrid survival, CellTiter-Glo 48 h, stronger effect = higher value
[19] = Rieske KO mouse fibroblast survival, CellTiter-Glo 72 h
[20] = at 0.000305 µM, OCI-C5x cells, with rucaparib 10 µM, 100% = cells with rucaparib alone
[21] = at 0.000305 µM, OCI-C5x cells, without rucaparib
[22] = at 0.000305 µM, OCI-P5x cells, with rucaparib 20 µM, 100% = cells with rucaparib alone
[23] = at 0.000305 µM, OCI-P5x cells, without rucaparib
[24] = at 0.00122 µM, OCI-C5x cells, with rucaparib 10 µM, 100% = cells with rucaparib alone
[25] = at 0.00122 µM, OCI-C5x cells, without rucaparib
[26] = at 0.00122 µM, OCI-P5x cells, with rucaparib 20 µM, 100% = cells with rucaparib alone
[27] = at 0.00122 µM, OCI-P5x cells, without rucaparib
[28] = at 0.00488 µM, OCI-C5x cells, with rucaparib 10 µM, 100% = cells with rucaparib alone
[29] = at 0.00488 µM, OCI-C5x cells, without rucaparib
[30] = at 0.00488 µM, OCI-P5x cells, with rucaparib 20 µM, 100% = cells with rucaparib alone
[31] = at 0.00488 µM, OCI-P5x cells, without rucaparib
[32] = at 0.0195 µM, OCI-C5x cells, with rucaparib 10 µM, 100% = cells with rucaparib alone
[33] = at 0.0195 µM, OCI-C5x cells, without rucaparib
[34] = at 0.0195 µM, OCI-P5x cells, with rucaparib 20 µM, 100% = cells with rucaparib alone
[35] = at 0.0195 µM, OCI-P5x cells, without rucaparib
[36] = at 0.0781 µM, OCI-C5x cells, with rucaparib 10 µM, 100% = cells with rucaparib alone
[37] = at 0.0781 µM, OCI-C5x cells, without rucaparib
[38] = at 0.0781 µM, OCI-P5x cells, with rucaparib 20 µM, 100% = cells with rucaparib alone
[39] = at 0.0781 µM, OCI-P5x cells, without rucaparib
[40] = at 0.313 µM, OCI-C5x cells, with rucaparib 10 µM, 100% = cells with rucaparib alone
[41] = at 0.313 µM, OCI-C5x cells, without rucaparib
[42] = at 0.313 µM, OCI-P5x cells, with rucaparib 20 µM, 100% = cells with rucaparib alone
[43] = at 0.313 µM, OCI-P5x cells, without rucaparib

NAD(+) hydrolase SARM1 (Homo sapiens), sequence (Q6SZW1 whole entry, looked up): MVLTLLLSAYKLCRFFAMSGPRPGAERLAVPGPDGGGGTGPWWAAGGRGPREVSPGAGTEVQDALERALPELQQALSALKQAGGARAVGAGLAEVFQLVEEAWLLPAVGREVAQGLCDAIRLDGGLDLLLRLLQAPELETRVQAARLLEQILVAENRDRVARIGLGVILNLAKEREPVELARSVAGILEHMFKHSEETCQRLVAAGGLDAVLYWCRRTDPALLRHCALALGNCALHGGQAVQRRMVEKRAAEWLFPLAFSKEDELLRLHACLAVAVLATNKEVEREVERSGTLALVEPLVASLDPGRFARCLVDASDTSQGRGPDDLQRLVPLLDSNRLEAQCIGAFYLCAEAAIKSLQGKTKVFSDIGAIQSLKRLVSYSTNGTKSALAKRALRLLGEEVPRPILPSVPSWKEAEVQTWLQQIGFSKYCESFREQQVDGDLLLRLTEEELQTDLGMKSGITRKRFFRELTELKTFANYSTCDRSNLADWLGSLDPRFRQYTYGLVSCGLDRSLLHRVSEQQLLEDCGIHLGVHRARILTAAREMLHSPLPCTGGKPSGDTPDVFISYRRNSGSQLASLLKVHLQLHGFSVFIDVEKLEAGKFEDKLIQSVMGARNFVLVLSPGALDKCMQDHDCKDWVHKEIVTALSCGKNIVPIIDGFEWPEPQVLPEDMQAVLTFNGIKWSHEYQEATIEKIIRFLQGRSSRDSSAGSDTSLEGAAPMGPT

CC(C)NCCCn1c(Sc2cc3c(cc2I)OCO3)nc2c(N)ncnc21
viability [1, 6]: 77.5% (active)
viability [1, 7]: 33.9% (active)
viability [1, 8]: 17.3% (active)
viability [1, 9]: 8.78% (active)
viability [1, 10]: 15.7% (active)
viability [1, 11]: 9.3% (active)
viability [1, 12]: 7.34% (active)
viability [1, 13]: 6.28% (active)

C[C@]12CC[C@H]3c4ccc(O)cc4CC[C@H]3[C@@H]1CCC2=O
fold change [2, 14]: 0.911 (inactive)
fold change [2, 15]: 1.15
cell count [2, 16]: 7600
cell count [2, 17]: 8340
z-score [3, 18]: -0.223 (inactive)
z-score [3, 19]: 0.742
viability [1, 20]: 108% (inactive)
viability [1, 21]: 116% (inactive)
viability [1, 22]: 102% (inactive)
viability [1, 23]: 111% (inactive)
viability [1, 24]: 112% (inactive)
viability [1, 25]: 117% (inactive)
viability [1, 26]: 101% (inactive)
viability [1, 27]: 106% (inactive)
viability [1, 28]: 115% (inactive)
viability [1, 29]: 120% (inactive)
viability [1, 30]: 99.5% (active)
viability [1, 31]: 100% (inactive)
viability [1, 32]: 114% (inactive)
viability [1, 33]: 108% (inactive)
viability [1, 34]: 96.5% (active)
viability [1, 35]: 96.2% (active)
viability [1, 36]: 115% (inactive)
viability [1, 37]: 99.8% (active)
viability [1, 38]: 96.1% (active)
viability [1, 39]: 66% (active)
viability [1, 40]: 81.6% (active)
viability [1, 41]: 57.7% (active)
viability [1, 42]: 80.9% (active)
viability [1, 43]: 42.9% (active)
viability [1, 6]: 78% (active)
viability [1, 7]: 63.5% (active)
viability [1, 8]: 65% (active)
viability [1, 9]: 29.9% (active)
viability [1, 10]: 36.6% (active)
viability [1, 11]: 23.7% (active)
viability [1, 12]: 43.7% (active)
viability [1, 13]: 13.5% (active)

CC(Oc1cc(-n2cnc3ccc(CN4CCN(C)CC4)cc32)sc1C(N)=O)c1ccccc1C(F)(F)F (configuration not stated)
fold change [2, 14]: 1.2 (inactive)
fold change [2, 15]: 0.688
cell count [2, 16]: 1290
cell count [2, 17]: 1080
z-score [3, 18]: 0.375 (inactive)
z-score [3, 19]: 1.78

CC(=O)O[C@@]1(C(C)=O)CC[C@H]2[C@@H]3C=C(C)C4=CC(=O)CC[C@]4(C)[C@@H]3CC[C@@]21C
fold change [2, 14]: 0.871 (inactive)
fold change [2, 15]: 0.828
cell count [2, 16]: 6160
cell count [2, 17]: 7070
z-score [3, 18]: -0.515 (inactive)
z-score [3, 19]: 0.339
viability [1, 20]: 94.9% (active)
viability [1, 21]: 104% (inactive)
viability [1, 22]: 96.4% (active)
viability [1, 23]: 104% (inactive)
viability [1, 24]: 107% (inactive)
viability [1, 25]: 97.6% (active)
viability [1, 26]: 99.8% (active)
viability [1, 27]: 100% (inactive)
viability [1, 28]: 102% (inactive)
viability [1, 29]: 101% (inactive)
viability [1, 30]: 99.9% (active)
viability [1, 31]: 96.3% (active)
viability [1, 32]: 100% (inactive)
viability [1, 33]: 99.3% (active)
viability [1, 34]: 96.9% (active)
viability [1, 35]: 93.1% (active)
viability [1, 36]: 98.1% (active)
viability [1, 37]: 94.7% (active)
viability [1, 38]: 100% (inactive)
viability [1, 39]: 100% (inactive)
viability [1, 40]: 116% (inactive)
viability [1, 41]: 90.3% (active)
viability [1, 42]: 92.2% (active)
viability [1, 43]: 89.7% (active)
viability [1, 6]: 116% (inactive)
viability [1, 7]: 92.1% (active)
viability [1, 8]: 89.9% (active)
viability [1, 9]: 82.2% (active)
viability [1, 10]: 111% (inactive)
viability [1, 11]: 93.9% (active)
viability [1, 12]: 84.5% (active)
viability [1, 13]: 82.1% (active)

CN(C)CCSSCCNC(=O)C1CCN(C(=O)CSc2ccc(Cl)cc2)CC1
fold change [2, 14]: 0.922 (inactive)
fold change [2, 15]: 0.314
cell count [2, 16]: 7870
cell count [2, 17]: 8530
z-score [3, 18]: -0.0132 (inactive)
z-score [3, 19]: 1
viability [1, 20]: 118% (inactive)
viability [1, 21]: 110% (inactive)
viability [1, 22]: 103% (inactive)
viability [1, 23]: 95.4% (active)
viability [1, 24]: 117% (inactive)
viability [1, 25]: 112% (inactive)
viability [1, 26]: 102% (inactive)
viability [1, 27]: 101% (inactive)
viability [1, 28]: 126% (inactive)
viability [1, 29]: 112% (inactive)
viability [1, 30]: 109% (inactive)
viability [1, 31]: 103% (inactive)
viability [1, 32]: 122% (inactive)
viability [1, 33]: 105% (inactive)
viability [1, 34]: 106% (inactive)
viability [1, 35]: 100% (active)
viability [1, 36]: 129% (inactive)
viability [1, 37]: 112% (inactive)
viability [1, 38]: 103% (inactive)
viability [1, 39]: 95.1% (active)
viability [1, 40]: 124% (inactive)
viability [1, 41]: 91.9% (active)
viability [1, 42]: 98.4% (active)
viability [1, 43]: 89.4% (active)
viability [1, 6]: 120% (inactive)
viability [1, 7]: 112% (inactive)
viability [1, 8]: 93.2% (active)
viability [1, 9]: 90.1% (active)
viability [1, 10]: 137% (inactive)
viability [1, 11]: 140% (inactive)
viability [1, 12]: 88.3% (active)
viability [1, 13]: 87.3% (active)

CO/N=C(\C(=O)N[C@@H]1C(=O)N2C(C(=O)O)=C(C[N+]3(C)CCCC3)CS[C@H]12)c1csc(N)n1
parasite load remaining [4]: 85.4% (inactive)
viability [4]: 76.2%
fold change [2, 14]: 0.925 (inactive)
fold change [2, 15]: 0.702
cell count [2, 16]: 8990
cell count [2, 17]: 9720
z-score [3, 18]: -1.62 (inactive)
z-score [3, 19]: -0.496
remaining NAD [5]: 10 nM (inactive)
